# Test results: PubChem BioAssay AID1159580 (chemical genetic matrix, 2015)
# Screen size: about 5,500 compounds; about 2,000 (36%) were called active. Inconclusive results (about 18%) are left out. This is one part of the list. Values without a mark were called inactive. Rule as the data show it: active = normalized growth mostly below about 0.91 (no sharp cut-off); inconclusive = no clear call, values can overlap the other calls; inactive = mostly above about 0.92.
# Experiment: chemical genetic growth profiling, strain panel (AID 1159580);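 also: tested at 20 µM; growth read once vehicle control cultures reached saturation at 30 °C; 1 = growth at the plate median or of vehicle wells; lower values mean less growth of the strain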
# Conditions: S. cerevisiae deletion strains, growth OD
smiles,measurement,setting,value
NC(N)=Nc1nc(-c2cc(Cl)sc2Cl)cs1,normalized growth,"locus YAR019C, strain CDC15, stronger effect = lower value",0.994
same,normalized growth,"locus YBL105C, strain PKC1, stronger effect = lower value",0.998
same,normalized growth,"locus YBR135W, strain CKS1, stronger effect = lower value",0.987
same,normalized growth,"locus YBR136W, strain MEC1, stronger effect = lower value",0.99
same,normalized growth,"locus YBR160W, strain CDC28, stronger effect = lower value",0.99
same,normalized growth,"locus YDL017W, strain CDC7, stronger effect = lower value",0.993
same,normalized growth,"locus YDL028C, strain MPS1, stronger effect = lower value",0.985
same,normalized growth,"locus YDL101C, strain DUN1, stronger effect = lower value",0.966
same,normalized growth,"locus YDL108W, strain KIN28, stronger effect = lower value",0.988
same,normalized growth,"locus YDL132W, strain cdc53, stronger effect = lower value",0.979
same,normalized growth,"locus YDL214C, strain PRR2, stronger effect = lower value",0.934
same,normalized growth,"locus YDR052C, strain DBF4, stronger effect = lower value",0.99
same,normalized growth,"locus YDR054C, strain cdc34, stronger effect = lower value",0.973
same,normalized growth,"locus YDR226W, strain ADK1, stronger effect = lower value",0.974
same,normalized growth,"locus YDR477W, strain SNF1, stronger effect = lower value",0.944
same,normalized growth,"locus YER123W, strain YCK3, stronger effect = lower value",0.862
same,normalized growth,"locus YER133W, strain GLC7, stronger effect = lower value",0.905
same,normalized growth,"locus YFL009W, strain cdc4, stronger effect = lower value",0.983
same,normalized growth,"locus YFL029C, strain CAK1, stronger effect = lower value",0.988
same,normalized growth,"locus YFR003C, strain YPI1, stronger effect = lower value",0.986
same,normalized growth,"locus YFR019W, strain FAB1, stronger effect = lower value",0.947
same,normalized growth,"locus YFR028C, strain CDC14, stronger effect = lower value",0.982
same,normalized growth,"locus YGR040W, strain KSS1, stronger effect = lower value",0.942
same,normalized growth,"locus YGR052W, strain FMP48, stronger effect = lower value",0.935
same,normalized growth,"locus YGR092W, strain DBF2, stronger effect = lower value",0.945
same,normalized growth,"locus YHR030C, strain SLT2, stronger effect = lower value",0.821 (active)
same,normalized growth,"locus YHR079C, strain IRE1, stronger effect = lower value",0.897
same,normalized growth,"locus YHR082C, strain KSP1, stronger effect = lower value",1
same,normalized growth,"locus YHR205W, strain SCH9, stronger effect = lower value",0.904
same,normalized growth,"locus YIL147C, strain SLN1, stronger effect = lower value",0.987
same,normalized growth,"locus YJL095W, strain BCK1, stronger effect = lower value",0.826
same,normalized growth,"locus YJL128C, strain PBS2, stronger effect = lower value",0.922
same,normalized growth,"locus YJL157C, strain FAR1, stronger effect = lower value",0.932
same,normalized growth,"locus YJR016C, strain ILV3, stronger effect = lower value",0.997
same,normalized growth,"locus YJR066W, strain TOR1 (second series), stronger effect = lower value",0.886
same,normalized growth,"locus YJR066W, strain TOR1, stronger effect = lower value",0.997
same,normalized growth,"locus YKL048C, strain ELM1, stronger effect = lower value",0.947
same,normalized growth,"locus YKL067W, strain YNK1, stronger effect = lower value",0.932
same,normalized growth,"locus YKL101W, strain HSL1, stronger effect = lower value",0.93
same,normalized growth,"locus YKL193C, strain SDS22, stronger effect = lower value",0.985
same,normalized growth,"locus YKL203C, strain TOR2, stronger effect = lower value",0.988
same,normalized growth,"locus YLR113W, strain HOG1, stronger effect = lower value",0.757 (active)
same,normalized growth,"locus YLR133W, strain CKI1, stronger effect = lower value",0.958
same,normalized growth,"locus YLR403W, strain SFP1, stronger effect = lower value",0.962
same,normalized growth,"locus YML070W, strain DAK1, stronger effect = lower value",0.901
same,normalized growth,"locus YMR001C, strain CDC5, stronger effect = lower value",0.993
same,normalized growth,"locus YMR205C, strain PFK2 (second series), stronger effect = lower value",0.948
same,normalized growth,"locus YMR277W, strain FCP1, stronger effect = lower value",0.985
same,normalized growth,"locus YNL006W, strain LST8, stronger effect = lower value",0.984
same,normalized growth,"locus YNL020C, strain ARK1, stronger effect = lower value",0.96
same,normalized growth,"locus YNL161W, strain CBK1, stronger effect = lower value",0.989
same,normalized growth,"locus YNL183C, strain NPR1, stronger effect = lower value",0.988
same,normalized growth,"locus YNL207W, strain RIO2, stronger effect = lower value",0.989
same,normalized growth,"locus YNL222W, strain SSU72, stronger effect = lower value",0.99
same,normalized growth,"locus YNL307C, strain MCK1 (second series), stronger effect = lower value",0.927
same,normalized growth,"locus YOL078W, strain AVO1, stronger effect = lower value",0.986
same,normalized growth,"locus YOL136C, strain PFK27, stronger effect = lower value",0.91
same,normalized growth,"locus YOR061W, strain CKA2, stronger effect = lower value",0.983
same,normalized growth,"locus YOR119C, strain RIO1, stronger effect = lower value",0.981
same,normalized growth,"locus YOR231W, strain MKK1, stronger effect = lower value",0.935
same,normalized growth,"locus YOR329C, strain SCD5, stronger effect = lower value",0.995
same,normalized growth,"locus YPL031C, strain PHO85, stronger effect = lower value",0.93
same,normalized growth,"locus YPL153C, strain RAD53, stronger effect = lower value",0.921
same,normalized growth,"locus YPL204W, strain HRR25, stronger effect = lower value",0.921
same,normalized growth,"locus YPL209C, strain IPL1, stronger effect = lower value",0.99
same,normalized growth,"locus YPL256C, strain CLN2, stronger effect = lower value",0.89
same,normalized growth,"locus YPR025C, strain CCL1, stronger effect = lower value",0.992
same,normalized growth,"locus YPR106W, strain ISR1, stronger effect = lower value",0.985
same,normalized growth,"locus YPR111W, strain DBF20, stronger effect = lower value",0.974
same,normalized growth,"strain NNK1, stronger effect = lower value",0.971
same,normalized growth,"strain TSCII, stronger effect = lower value",0.985
